Experimental data reported in PubChem BioAssay (Tox21).
Results filed as inconclusive are left out. Where a call stands in place of a potency, no number is given. A number with no mark means an inactive call. The source made the active and inactive calls. Calls follow the shape of the dose curve; as a rule, active = well fitted activation curve with a large enough effect in the repeat runs; inconclusive = weak or mixed curves; inactive = flat fitted curve, though single readings scatter.

Assay: A CellTox Green Cytotoxicity Assay to monitor cytotoxicity in HEK293 cells - 8 hour (AID 1224884); also: nearly all actives have a fitted effect of over 35% in size
Settings: CellTox Green fluorescence; series mostly up to 76.8 µM
In short: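 Dead-cell fluorescence measured kinetically: asymmetric cyanine dye, HEK293, 600 cells/well, 5 h settle, 23 nL cpd/DMSO, 37 C, reads 0–40 h every 8 h.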
Potency is read from the fitted curve at half-maximal effect.

Structure (SMILES) | Potency | cytotoxicity increase
CCOC(=O)OC(=O)OCC | inactive | 
C/C=C/C(=O)OCC(C)C | inactive | 
[Cl][Sc]([Cl])[Cl] | inactive | 
COC(=O)c1ccc([N+](=O)[O-])cc1 | inactive | 
CCCCCCCCCCCCS(=O)(=O)Cl |  | -0.511% [at 15.8 µM]
CSc1ccc(O)cc1C | inactive | 
CN(C)CCOc1ccc(/C(=C(/CCCl)c2ccccc2)c2ccccc2)cc1 | 45.8 µM (active) | 
COCCC(=O)OC | inactive | 
CCN(CCC#N)c1ccc(N=Nc2ccc([N+](=O)[O-])cc2)cc1 | inactive | 
Nc1cc([N+](=O)[O-])ccc1Cl | inactive | 
O=c1[nH]cccc1O | inactive | 
CCN(CC)c1ccc(C=O)cc1 | inactive | 
CC(CC(C)(C)C)CC(C)(C)CC(C)(C)C (centres undefined) | inactive | 
CN1CCN(C)CC1 | inactive | 
NC(=O)C1CO1 (centres undefined) | inactive | 
CC1(C)[C@H](C(=O)OCc2cccc(Oc3ccccc3)c2)[C@@H]1C=C(Cl)Cl | inactive | 
COc1cc2ncnc(Nc3cccc(Cl)c3)c2cc1OC |  | -7.13% [at 15.8 µM]

Structure (SMILES) | Potency | cytotoxicity increase
COc1cc(C(C)C)ccc1C |  | -0.16% [at 15.8 µM]
C1CCSC1 | inactive | 
CCCCCN=C(N)N/N=C/c1c[nH]c2ccc(OC)cc12 | 15.1 µM (active) | 
CCc1cccc(C)c1N(C(=O)CS(=O)(=O)O)C(C)COC (centres undefined) | inactive | 
N#CCCOCCC#N | inactive | 
CCCCCCCCSCc1cc(C)c(O)c(CSCCCCCCCC)c1 | inactive | 
Nc1ccc(F)c([N+](=O)[O-])c1 | inactive | 
CCCCNc1ccc(NCCCC)c2c1C(=O)c1ccccc1C2=O |  | 1.22% [at 15.8 µM]
CCc1c(C)cc(N)c(CC)c1N | inactive | 
C=Cc1ccc(O)c(OC)c1 | inactive | 
Nc1ccc(Oc2cccc(Oc3ccc(N)cc3)c2)cc1 | inactive | 
Nc1ccc(Cl)c([N+](=O)[O-])c1 | inactive | 
CCNc1nc(NC(C)(C)C)nc(OC)n1 | inactive | 
CN1CCN(CCCN2c3ccccc3Sc3ccc(C(F)(F)F)cc32)CC1 | 23.9 µM (active) | 
C=C(C)CCO | inactive | 
O=C(O)CN(CCCN(CC(=O)O)CC(=O)O)CC(=O)O |  | -4.96% [at 15.8 µM]
CN(C[C@@H](CC[N+]12CCC(C3CCCCC3)(CC1)CC2)c1ccc(Cl)c(Cl)c1)C(=O)c1cc(C(F)(F)F)cc(C(F)(F)F)c1 | 43.6 µM (active) | 
